# This is a sample that favours compounds with a hit; in the whole collection about 3.7% have one here.
# Smad3 inh = Smad3 (human) transcription factor binding inhibition | AID 630 | TR-FRET Smad3/Dy647-FoxH1 peptide binding, europium anti-His | actives 0.29% (n = 88,000) | inhibition, % at 25 µM;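 active = compounds that reduce the energy-transfer binding signal between the protein and its labelled peptide by more than half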;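 note: 0% = Smad3 plus labelled peptide maximal FRET and 100% = peptide-only background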
# Target sequence (P84022 whole entry, looked up): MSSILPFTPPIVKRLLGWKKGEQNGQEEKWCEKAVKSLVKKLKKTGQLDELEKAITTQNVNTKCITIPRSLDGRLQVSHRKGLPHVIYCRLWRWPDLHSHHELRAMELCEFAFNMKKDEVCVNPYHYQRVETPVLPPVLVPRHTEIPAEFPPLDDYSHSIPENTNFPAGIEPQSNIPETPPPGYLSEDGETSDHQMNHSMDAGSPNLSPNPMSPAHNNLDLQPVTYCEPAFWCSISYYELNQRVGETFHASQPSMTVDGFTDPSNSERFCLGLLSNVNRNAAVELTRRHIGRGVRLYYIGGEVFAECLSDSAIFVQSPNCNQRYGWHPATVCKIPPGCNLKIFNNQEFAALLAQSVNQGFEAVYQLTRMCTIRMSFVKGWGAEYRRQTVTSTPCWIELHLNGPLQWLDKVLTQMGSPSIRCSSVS
# ERa SRC1 inh = blocks coactivator binding to human estrogen receptor alpha; TR-FRET ER-alpha LBD / SRC-1 peptide, estradiol-bound; actives 1.7% (n = 86,000); P03372; inhibition, % at 25.6 µM; in the data active = inhibition above about 50%;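 note: 0% = receptor plus peptide control and 100% = peptide only without receptor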
# ERb SRC1 inh = ER-beta (human) coactivator binding inhibition | Q92731 | TR-FRET ER-beta LBD / SRC1-Cy5 peptide binding; receptor agonist-loaded with 1 µM estradiol | inhibition, % at 25.6 µM | actives 1.3% (n = 86,000) | AID 633;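 active = compounds whose percent inhibition of the receptor-coactivator binding signal exceeds about 50% in the single-dose screen, limit read from the data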;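 note: 0% = receptor plus peptide wells without compound and 100% = peptide-only wells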
# ERa SRC1 pot = enhances coactivator binding to human estrogen receptor alpha; actives 1.3% (n = 86,000); AID 639; coactivator binding (% of control), % at 25.6 µM; TR-FRET ERalpha-LBD/SRC-Cy5 coactivator binding, 2 h; 100 = basal binding, no effect; in the data active = activity above about 200%;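 note: binding measured in presence of low estradiol as agonist stimulus; 0% = peptide alone without receptor and 100% = receptor with peptide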
# Active calls of the source: *; / = no result given; [ ] = remark or other dose.
SMILES,Smad3 inh,ERa SRC1 inh,ERb SRC1 inh,ERa SRC1 pot
Cc1cccc(S(=O)(=O)c2c(N)n(Cc3ccco3)c3nc4ccccc4nc23)c1,14,47,61*,88
O=C(Nc1ccc2c(c1)nc1n2CCOC1)c1ccco1,-4,2,-12,122
N#Cc1c(N)nc(SCC(=O)NC2CCCCC2)c(C#N)c1-c1ccc(Cl)cc1,7,66*[fluorescence artefact?],51*[fluorescence artefact?],122
NC(CSS(=O)(=O)O)=N[C@H]1C[C@H]2CC[C@@H]1C2,15,/,/,/
CC[C@](N)(C(=O)O)C(C)C,-5,/,/,/
CC(=O)[C@H]1CC[C@@H]2[C@]1(C)CC=C1[C@@]23C=C[C@@]2(C[C@H](O)CC[C@@]12C)[C@H](C(=O)O)[C@@H]3C(=O)O,36,/,/,/
CCOC(=O)c1c(C)oc2c1c1c(c3ccccc32)OCN(Cc2cccnc2)C1,1,34,38,139
CCOC(=O)c1cnc(N(C)C)nc1SC(=N)N,16,/,/,/
COC(=O)C1=C(O)/C(=C\c2ccc(CNC(=O)C(=O)Nc3ccc(C)cc3)o2)N=C1C,-17,72*[fluorescence artefact?],43,37
COc1ccc(C(=O)Nc2nnc(-c3ccco3)s2)cc1,-4,4,30,463*[fluorescence artefact?]
COc1ccc(CCNC(=O)NC23CC4CC(CC(C4)C2)C3)cc1OC,1,-4,-7,109
CN(Cc1ccccc1)S(=O)(=O)c1ccc(NS(C)(=O)=O)cc1,4,10,1,80
Cn1c(=O)oc2cc(S(=O)(=O)Nc3ccc4c(c3)OCO4)ccc21,10,57*[fluorescence artefact?],45,51
CC(=O)Nc1ccc(OCC(O)Cn2cnc3ccccc32)cc1 (stereo unspecified),-8,-5,-7,636*[fluorescence artefact?]
CCN(CC)S(=O)(=O)c1cc(C(=O)O)ccc1Cl,5,4,4,103
COc1ccc(CN2C(=O)c3cccnc3C2Nc2cc(Cl)ccc2OC)cc1 (stereo unspecified),4,-37,-9,357*[fluorescence artefact?]
Cc1ccc(S(=O)(=O)N2CCC(C(=O)O)(c3ccccc3)CC2)cc1,-5,/,/,/
COc1ccc(OC)c(NC(=O)Cc2coc3ccc4ccccc4c23)c1,-5,1,-2,84
c1ccc2cc(-c3cc(-c4cc(-c5ccc6ccccc6c5)on4)no3)ccc2c1,6,/,/,/
O=C(COc1ccc(-n2cnnn2)cc1)NC1CCCCC1,4,7,24,106
CSc1nc2ccccc2n1Cc1c(Cl)cccc1Cl,-27,6,11,65
CCCCN(C(=O)NC(=O)Nc1cc(C)ccc1C)S(C)(=O)=O,3,0,91*[fluorescence artefact?],104
Cc1[nH]n(-c2ccccc2)c(=O)c1Sc1ccc(Cl)cc1,-12,39,81*,72
Cc1ccc(C)n1-c1sccc1C(=O)O,2,71*[fluorescence artefact?],60*,27
O=C(NCc1ccc2c(c1)OCO2)c1ccc(C2SCC(=O)N2Cc2ccco2)cc1 (stereo unspecified),4,43,33,215*[fluorescence artefact?]
SMILES,Smad3 inh,ERa SRC1 inh,ERb SRC1 inh,ERa SRC1 pot
Cn1c(=O)c2c(nc(N/N=C/c3ccccc3C(=O)O)n2C)n(C)c1=O,10,/,/,/
Cc1nn(-c2ccc(S(=O)(=O)O)cc2)c(O)c1N=Nc1ccc(-c2ccc(N=Nc3ccc4c(S(=O)(=O)O)cc(S(=O)(=O)O)c(N)c4c3O)c(O)c2)cc1O.[Cu].[Cu],101*,/,/,/
COc1ccc2cc3c(N)nn(C(=O)Cc4ccc(Cl)cc4)c3nc2c1,1,60*,46,77
CC(=O)Nc1nonc1-c1nc2ccccc2n1Cc1nnc(C)o1,-7,13,31,79
CCN(CC)C(=O)Oc1ccc(NC(C)=O)cc1,6,3,-3,97
CCC(=O)Nc1nonc1-c1nc2ccccc2n1Cc1ccc(Cl)c(Cl)c1,7,58*[fluorescence artefact?],51*[fluorescence artefact?],109
c1ccc(CO[C@H]2NCCN2Cc2ccccc2)cc1,-13,/,/,/
Cc1ccccc1Cn1c(=O)n(CCCC(=O)NCc2ccco2)c(=O)c2sccc21,-6,3,12,80
CCCCn1c(SCC(=O)Nc2cc(C)on2)nc2ccccc2c1=O,23,15,23,170
CCn1cc(C(=O)Nc2ccc(-n3cnnn3)c(OC)c2)c(=O)c2ccc(C)nc21,3,-46,-1,337*[fluorescence artefact?]
Cc1ccc(N2CC(C(=O)Nc3ccccn3)CC2=O)cc1 (stereo unspecified),-12,5,63*[fluorescence artefact?],93
CC(C)(C)CC(C)(C)c1cc(O)c(O)c(CN2CCCCC2)c1,93*,/,/,/
Cc1cc(NS(=O)(=O)c2ccc(Nc3nc(-c4sc(N)nc4C)cs3)cc2)no1,-4,22,56*[fluorescence artefact?],55
C=C(c1ccc(O)cc1)c1ccc(O)cc1,-4,24,8,30
O=S(=O)(c1ccc2oc3ccc(S(=O)(=O)N4CCCCC4)cc3c2c1)N1CCCCC1,-16,-2,15,97
